Calls of active or inactive are those of the source. No rule for the calls is given here.
Biological target: Estrogen receptor (Homo sapiens) (UniProt P03372)
Test: ERalpha ligand binders by competition, primary screen, cell-based, Cos7 ERalpha-GFP, flow cytometry (AID 1211);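 also: 0% = DMSO vehicle wells and 100% = no E2-Alexa633 signal left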
Conditions: fluorescent ligand competition, stronger effect = higher value

Sequence of Estrogen receptor (Homo sapiens) (P03372 whole entry, looked up): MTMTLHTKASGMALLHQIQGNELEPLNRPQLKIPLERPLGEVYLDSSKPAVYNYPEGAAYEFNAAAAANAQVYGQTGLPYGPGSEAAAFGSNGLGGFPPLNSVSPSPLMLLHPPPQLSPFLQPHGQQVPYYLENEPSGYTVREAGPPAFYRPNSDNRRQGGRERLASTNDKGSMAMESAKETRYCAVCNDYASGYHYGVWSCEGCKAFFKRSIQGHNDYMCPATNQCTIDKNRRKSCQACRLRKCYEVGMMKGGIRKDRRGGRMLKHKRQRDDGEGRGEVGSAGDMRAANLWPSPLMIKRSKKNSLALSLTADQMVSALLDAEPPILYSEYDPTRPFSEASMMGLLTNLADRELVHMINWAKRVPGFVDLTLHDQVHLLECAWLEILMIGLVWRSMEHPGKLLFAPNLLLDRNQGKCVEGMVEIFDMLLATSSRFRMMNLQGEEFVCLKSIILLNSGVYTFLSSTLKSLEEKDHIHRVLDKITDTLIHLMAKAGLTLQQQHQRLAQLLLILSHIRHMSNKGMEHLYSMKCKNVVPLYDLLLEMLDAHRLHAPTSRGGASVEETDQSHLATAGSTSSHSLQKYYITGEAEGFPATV

Which results are given for `O=c1cc(O)c2c(=O)n(-c3ccccc3)c3c(c2o1)CCCCCC3`?
inhibition of ligand binding (at 10 µM): 31% (inactive); inhibition of ligand binding (binding inhibition, at 0.1 µM): 1%

How did the inhibition of ligand binding (at 10 µM) turn out when `Cc1cc([N+](=O)[O-])c2c(c1C)C1C=CCC1C(c1ccccn1)N2` (stereo unspecified) was run?
The inhibition of ligand binding was 72% (active).

What about the inhibition of ligand binding (binding inhibition, at 0.1 µM) of the same molecule?
Its inhibition of ligand binding is 10%.

With `O=C(Nc1nccs1)c1nc(-c2ccccc2)n(-c2ccccc2)n1` as the molecule, how does the inhibition of ligand binding (at 10 µM) read?
Its inhibition of ligand binding is 27% (inactive).

And the inhibition of ligand binding (binding inhibition, at 0.1 µM)?
Its inhibition of ligand binding is 36%.

With `CC(=O)c1ccc(NCC(=O)N2CCN(c3ccccc3)CC2)cc1` as the molecule, how does the inhibition of ligand binding (at 10 µM) read?
Its inhibition of ligand binding is 58% (inactive).

What about the inhibition of ligand binding (binding inhibition, at 0.1 µM) of the same molecule?
Its inhibition of ligand binding is 18%.

`COc1ccc(C2Nc3ccccc3C(=O)N2c2ccc(C)cc2)cc1Cn1cc([N+](=O)[O-])cn1` (stereo unspecified) was tested. Which inhibition of ligand binding (at 10 µM) did it give?
Its inhibition of ligand binding is 26% (inactive).

And the inhibition of ligand binding (binding inhibition, at 0.1 µM)?
Its inhibition of ligand binding is 7%.

What does the source list for `CCCSc1nc(C)c(-c2csc(C(C#N)=C3CCCC3)n2)cc1C#N`?
inhibition of ligand binding (at 10 µM): 37% (inactive); inhibition of ligand binding (binding inhibition, at 0.1 µM): 44%

Which inhibition of ligand binding (at 10 µM) does the source give for `Nc1ccc(-c2cc(-c3cccc(N)c3)nc(-c3ccccc3)n2)cc1` here?
The inhibition of ligand binding was 42% (inactive).

What about the inhibition of ligand binding (binding inhibition, at 0.1 µM) of the same molecule?
The inhibition of ligand binding was 2%.

Which inhibition of ligand binding (at 10 µM) does the source give for `C=CCn1c(SCC(=O)NC(=O)NCc2ccco2)nc2sc(CC)cc2c1=O` here?
Its inhibition of ligand binding is 10% (inactive).

And the inhibition of ligand binding (binding inhibition, at 0.1 µM)?
Its inhibition of ligand binding is 3%.

With `N#CC1=C(N)OC2=C(CCC/C2=C/c2ccoc2)C1c1ccoc1` (stereo unspecified) as the molecule, how does the inhibition of ligand binding (at 10 µM) read?
The inhibition of ligand binding was 56% (inactive).

What about the inhibition of ligand binding (binding inhibition, at 0.1 µM) of the same molecule?
Its inhibition of ligand binding is 40%.

For `COc1cc(C=C(c2nc3ccccc3s2)c2nc3ccccc3s2)ccc1O`, which inhibition of ligand binding (at 10 µM) is on record?
Its inhibition of ligand binding is 31% (inactive).

And the inhibition of ligand binding (binding inhibition, at 0.1 µM)?
The inhibition of ligand binding was 35%.

`Cc1ccc(S(=O)(=O)Cc2ccc(C(=O)N3CCc4ccccc4C3)o2)cc1` was tested. Which inhibition of ligand binding (at 10 µM) did it give?
The inhibition of ligand binding was 54% (inactive).

What about the inhibition of ligand binding (binding inhibition, at 0.1 µM) of the same molecule?
Its inhibition of ligand binding is 57%.

For `COc1ccc(Cc2nnc(NC(=O)Cc3cccs3)s2)cc1`, which inhibition of ligand binding (at 10 µM) is on record?
Its inhibition of ligand binding is 47% (inactive).

And the inhibition of ligand binding (binding inhibition, at 0.1 µM)?
The inhibition of ligand binding was 47%.

Which results are given for `Cn1c(-c2ccc3nc(N)sc3c2)nc2cc(N)ccc21`?
inhibition of ligand binding (at 10 µM): 36% (inactive); inhibition of ligand binding (binding inhibition, at 0.1 µM): 37%

For `COc1cc(C(=O)Nc2nnc(-c3sccc3C)s2)cc(OC)c1OC`, which inhibition of ligand binding (at 10 µM) is on record?
Its inhibition of ligand binding is 2% (active).

What about the inhibition of ligand binding (binding inhibition, at 0.1 µM) of the same molecule?
The inhibition of ligand binding was 75%.

What does the source list for `Oc1ccc(-c2nc3ccc4ccccc4c3c3c2CCC3)cc1O`?
inhibition of ligand binding (at 10 µM): 41% (inactive); inhibition of ligand binding (binding inhibition, at 0.1 µM): 44%

With `Cc1c(Cl)cccc1NS(=O)(=O)c1ccc2c(c1)C1C=CCC1C(c1ccc(C(=O)O)cc1)N2` (stereo unspecified) as the molecule, how does the inhibition of ligand binding (at 10 µM) read?
Its inhibition of ligand binding is 55% (inactive).

What about the inhibition of ligand binding (binding inhibition, at 0.1 µM) of the same molecule?
Its inhibition of ligand binding is 1%.

What does the source list for `C/C(N)=C(/C#N)C(=O)CSc1nnc(Nc2ccccc2C)s1`?
inhibition of ligand binding (at 10 µM): 48% (inactive); inhibition of ligand binding (binding inhibition, at 0.1 µM): 18%

Which inhibition of ligand binding (at 10 µM) does the source give for `Cc1nnc(Oc2ccccc2F)c2ccccc12` here?
The inhibition of ligand binding was 36% (inactive).

And the inhibition of ligand binding (binding inhibition, at 0.1 µM)?
The inhibition of ligand binding was 57%.

With `Cc1nn(-c2ccccc2)c(/N=C/c2ccc(O)cc2)c1-c1ccccc1` as the molecule, how does the inhibition of ligand binding (at 10 µM) read?
Its inhibition of ligand binding is 77% (active).

What about the inhibition of ligand binding (binding inhibition, at 0.1 µM) of the same molecule?
Its inhibition of ligand binding is 50%.

How did the inhibition of ligand binding (at 10 µM) turn out when `O=C(Nc1nc(-c2ccc(S(=O)(=O)N3CCOCC3)cc2)cs1)c1ccccc1` was run?
The inhibition of ligand binding was 48% (inactive).

And the inhibition of ligand binding (binding inhibition, at 0.1 µM)?
The inhibition of ligand binding was 25%.

With `Cn1nc([N+](=O)[O-])c2c(-c3nc4ccccc4s3)c(N)n(C3CCCCC3)c2c1=O` as the molecule, how does the inhibition of ligand binding (at 10 µM) read?
The inhibition of ligand binding was 30% (inactive).

What about the inhibition of ligand binding (binding inhibition, at 0.1 µM) of the same molecule?
The inhibition of ligand binding was 18%.

With `COc1ccc(OC)c(NC(=O)c2cc(-c3ccc(C)cc3O)n[nH]2)c1` as the molecule, how does the inhibition of ligand binding (at 10 µM) read?
Its inhibition of ligand binding is 40% (inactive).

What about the inhibition of ligand binding (binding inhibition, at 0.1 µM) of the same molecule?
The inhibition of ligand binding was 5%.

With `C1CCC(c2nn3c(-c4n[nH]c5c4CCC5)nnc3s2)CC1` as the molecule, how does the inhibition of ligand binding (at 10 µM) read?
The inhibition of ligand binding was 20% (inactive).

And the inhibition of ligand binding (binding inhibition, at 0.1 µM)?
Its inhibition of ligand binding is 5%.

How did the inhibition of ligand binding (at 10 µM) turn out when `CCC(=O)Oc1ccc(/C(CC)=C(\CC)c2ccc(OC(=O)CC)cc2)cc1` was run?
The inhibition of ligand binding was 77% (active).

What about the inhibition of ligand binding (binding inhibition, at 0.1 µM) of the same molecule?
Its inhibition of ligand binding is 86%.

For `COC(=O)c1cc(-c2c(C)oc3cc(O)ccc3c2=O)c(C)o1`, which inhibition of ligand binding (at 10 µM) is on record?
The inhibition of ligand binding was 32% (inactive).

And the inhibition of ligand binding (binding inhibition, at 0.1 µM)?
The inhibition of ligand binding was 50%.

Which inhibition of ligand binding (at 10 µM) does the source give for `Nc1ccc2nn(-c3cccc4ccccc34)nc2c1` here?
The inhibition of ligand binding was 0% (inactive).

And the inhibition of ligand binding (binding inhibition, at 0.1 µM)?
Its inhibition of ligand binding is 12%.

What does the source list for `Cc1cccc(N2CSC3=C(C#N)C(c4ccc(C)o4)CC(=O)N3C2)c1` (stereo unspecified)?
inhibition of ligand binding (at 10 µM): 27% (inactive); inhibition of ligand binding (binding inhibition, at 0.1 µM): 13%

How did the inhibition of ligand binding (at 10 µM) turn out when `C/C(N)=C(/C#N)C(=O)CSc1nnnn1-c1ccc(C)cc1` was run?
The inhibition of ligand binding was 9% (inactive).

And the inhibition of ligand binding (binding inhibition, at 0.1 µM)?
Its inhibition of ligand binding is 14%.

Reference: PubChem BioAssay AID1211 (NMMLSC, 2008)
